The record followed here is PubChem BioAssay (NCATS).

Inconclusive results are not listed. Entries that show only a call come without a potency. Activity calls are given as the source filed them. Calls come from the whole dose curve; as a rule, active = well fitted inhibition curve with a large enough effect; inconclusive = small, poorly fitted or top-dose-only effect; inactive = no such curve, though single readings can be large or run the other way.
Potency is the fitted concentration of half-maximal effect.

This assay in a line: NS1 protein of Zika virus - qHTS assay to identify small molecule inhibitors in human HEK 293 cells (AID 1347053). Note: nearly all actives have a fitted effect of over 55% in size. To be noted: HEK293 ZIKV MR766 infection, NS1 TR-FRET, 24 h; series mostly up to 46.1 µM. The text has this:
National Center for Advancing Translational Sciences [NCATS]
Johns Hopkins University School of Medicine
The non-structural 1 (NS1) protein of zika virus is known to associate with the viral replication complex. This cell-based TR-FRET ZIKV NS-1 assay measures the increased NS-1 protein in human HEK 293 cells after a 24-hour Zika virus infection by a TR-FRET assay readout. A decrease in the Time-resolved fluorescence energy transfer (TR-FRET) signal in this assay by small molecule treatment indicates an inhibitory effect of the small molecule on the expression of Zika virus NS1 correlating with Zika virus replication.
HEK 293 cells were cultured in EMEM (ATCC, Cat. # 30-2003) medium with 10% fetal bovine serum (GE healthcare Life Sciences, Cat. # SH30071.03), and 1% Pen/Strep (Gibco, Cat. # 15140-122). Cells were seeded in the assay plate and incubated at 37 C with 5% CO2 for 20 hours. Compounds were added to cells and incubated for one hour before addition of ZIKV MR766 strain solution to cells (MOI = 0.5). After an incubation at 37 C for 24 hours, the reagent mixture of TR-FRET ZIKV NS1 assay using two anti-ZIKV NS1 antibodies was added to assay plates. The TR-FRET signals in assay plates were measured using an Envision plate reader (PerkinElmer). Data were normalized by using the cell-containing wells without ZIKV as a negative control (0% NS-1) and wells containing ZIKV infected cells as a positive control (100% NS-1 level).
(Quantitative high-throughput screening tests each substance at several concentrations.)
For the molecule `C[C@]12CC[C@H](O)CC1=CC[C@@H]1[C@@H]2CC[C@]2(C)C(=O)CC[C@@H]12`, the Potency result is “inactive”.
Then `CC(C)=C[C@@H]1[C@@H](C(=O)OCc2coc(Cc3ccccc3)c2)C1(C)C`, with “inactive”; and `C#C[C@]1(O)CC[C@H]2[C@@H]3CCC4=CC(=O)CCC4=C3C=C[C@@]21CC`, with “inactive”.
Then `O=C(O)Cc1ccccc1`, with “inactive”; and `COCC(=O)N(c1c(C)cccc1C)C(C)C(=O)OC` (stereo not given), with “inactive”.
Then `COc1cc(CC#N)cc(OC)c1OC`, with “inactive”; and `Cc1ccc(N=CN(C)C=Nc2ccc(C)cc2C)c(C)c1`, with “inactive”.
Take `COC(=O)C1=CCCN(C)C1`: the Potency entry is “inactive”.
Then `COP(=S)(OC)Oc1ccc(Sc2ccc(OP(=S)(OC)OC)cc2)cc1`, with “inactive”; and `c1ccc2c(c1)Sc1ccccc1N2CC1CN2CCC1CC2` (stereo not given), with 3.16 µM (active).
Turning to `COc1ccc(CN2CCNCC2)c(OC)c1OC`, the Potency result was “inactive”.
On to `CC(C)[N+](C)(CCC(C(N)=O)(c1ccccc1)c1ccccc1)C(C)C`, for which the Potency entry is “inactive”.
With `COP(=S)(OC)Oc1ccc(S(N)(=O)=O)cc1`, the Potency entry was “inactive”.
Then `CC(C)(C)OC(=O)c1ncn2c1[C@@H]1CCCN1C(=O)c1c(Br)cccc1-2`, with “inactive”; and `C[C@]12CC[C@H]3[C@@H](CCC4=CC(=O)CC[C@@]43C)[C@@H]1CC[C@@H]2C(=O)O`, with “inactive”; and `CCCOC(=O)Cc1ccc(OCC(=O)N(CC)CC)c(OC)c1`, with “inactive”.
For `CCOC(=O)C1(c2ccccc2)CCN(CCc2ccc(N)cc2)CC1`, the Potency result was “inactive”.
Take `CCCC(C)C1(CC)C(=O)N=C(S)NC1=O` (stereo not given): the Potency entry was “inactive”.
Then `COc1ccc(C(=O)N2CCCC2=O)cc1`, with “inactive”; and `COc1cc(C[C@@H](C)N)c(OC)cc1Br`, with “inactive”.
Then `CN1C(=O)[C@@H](NC(=O)c2cc3ccccc3[nH]2)N=C(c2ccccc2)c2ccccc21`, with “inactive”; and `COc1ccc2[nH]cc(CCN(C(C)C)C(C)C)c2c1`, with “inactive”.
Then `CC1Sc2c(C(=O)O)c(=O)c3cc(F)c(N4CCNCC4)cc3n21` (stereo not given), with “inactive”.
Take `CCC1(CC)C(=O)NC(=O)NC1=O`: the Potency entry was “inactive”.
Then `CC1N=C(N)OC1c1ccccc1` (stereo not given), with “inactive”; and `COc1cc(CC(C)N)c(OC)cc1Br` (stereo not given), with “inactive”; and `C[C@@H]1CC[C@H]2[C@@H](C)C(=O)O[C@@H]3O[C@@]4(C)CC[C@@H]1[C@]32OO4`, with “inactive”.
Regarding `CCOC(=O)NC(C)(C)Cc1ccc(Cl)cc1`, the Potency entry was “inactive”.
Then `C[C@]12C=CC(=O)C=C1CC[C@@H]1[C@@H]2CC[C@@]2(C)[C@H]1CC[C@]2(C)O`, with “inactive”.
Then `CCC1(c2cccc(O)c2)CCCCN(C)C1` (stereo not given), with “inactive”; and `CC(C(O)c1ccccc1)N(C)C/C=C/c1ccccc1` (stereo not given), with “inactive”; and `Cc1c(Cl)c(=O)oc2cc(OP(=O)(OCCCl)OCCCl)ccc12`, with “inactive”.
With `O=C1NCN(c2ccccc2)C12CCN(CCCOc1ccc(F)cc1)CC2`, the Potency result is “inactive”.
Take `CC[n+]1c(-c2ccccc2)c2cc(N)ccc2c2ccc(N)cc21`: the Potency result is “inactive”.
Then `CCCC[N+]1(C)[C@@H]2CC(OC(=O)[C@H](CO)c3ccccc3)C[C@H]1[C@@H]1O[C@@H]12` (stereo not given in full), with “inactive”; and `CN1C(=O)CN=C(c2ccccc2)c2cc([N+](=O)[O-])ccc21`, with “inactive”; and `O=C(CCCCl)c1ccc(F)cc1`, with “inactive”.
Then `COc1cc(CC(C)N)cc2c1OCO2` (stereo not given), with “inactive”.
Turning to `C[N+]1(C)[C@@H]2CC[C@H]1CC(OC(=O)C(CO)c1ccccc1)C2` (stereo not given in full), the Potency result is “inactive”.
Then `CCC1(c2ccccc2)CCC(=O)NC1=O` (stereo not given), with “inactive”.
